# Test results reported in publication PMC4552634, “A New Set of Chemical Starting Points with Plasmodium falciparum Transmission-Blocking Potential for Antimalarial Drug Discovery” (PLoS ONE, 2015).
# Out of some 13,000 compounds screened, about 3,200 (25%) showed an effect of 50% or more. The list shows a part of the results.
# Test system: P. falciparum stage V gametocytes
# Parameters: BacTiter-Glo ATP luminescence viability of purified stage V gametocytes in 384-well plates, per cent inhibition versus DMSO
# Conditions: 48 h, 5 µM; inhibitor
row,SMILES,% Inhibition
1,Cc1[nH]nc2cc(Nc3nccc(Nc4ccc(Oc5ccccc5)cc4)n3)ccc12 [TCMDC-138573],32.4%
2,CC[C@H]1CN2CC[C@H]1C[C@H]2[C@H](O)c1cc(-c2ccc(F)cc2C)nc2ccc(OC)cc12 [TCMDC-141197],26.99%
3,COc1cc(OC)cc(C(=O)N2CCOC(CCN3CCC(c4ccccc4)CC3)(c3ccc(Cl)c(Cl)c3)C2)c1 (centres unmarked) [TCMDC-135348],-85.08%
4,COc1ccc(-c2cc(-c3nc4ccc(CN)cc4[nH]3)c(=O)n(C)c2)cc1OC [TCMDC-135048],18.44%
5,CCCN(CCC)C(=S)N=Nc1c(O)[nH]c2ccccc12 [TCMDC-138078],-20.57%
6,CC1CCC(C[C@@H](C(=O)N[C@@H](CCC(=O)N2CCCCC2)C(=O)Nc2nccs2)[C@H](C(C)C)N(O)C=O)CC1 (some centres unmarked) [TCMDC-138168],-16.64%
7,CC(Cc1ccc(C(=O)N2CCN(C(=O)c3ccc(CC(C)NCCc4cccc(Cl)c4)cc3)CC2)cc1)NCCc1cccc(Cl)c1 (stereo not drawn) [TCMDC-139613],105.5%
8,N=C(N)c1ccc(NC(=O)Cc2nc3ccc(C(=N)N)cc3[nH]2)cc1 [TCMDC-131867],10.64%
9,NC(=O)c1ccccc1OCC(=O)Nc1cccc(-c2ccc(-c3nc4ccccc4[nH]3)cc2)c1 [TCMDC-132128],7.419%
10,COC1(C)Oc2ccc3cccc([N+](=O)[O-])c3c2C1=O (centres unmarked) [TCMDC-131378],-5.605%
11,CC1(C)N=C(N)N=C(N)N1OCCOc1ccc(Cc2ccccc2)cc1 [TCMDC-131618],0.9057%
12,O=C(CCC1CCCC1)N(Cc1ccc(-c2ccc(CNCCc3ccccc3)cc2)cc1)C1CCCNC1 (stereo not drawn) [TCMDC-141444],116.1%
13,CCCCCCOc1ccc2ccccc2c1CNCCCCCCNCc1c(OCCCCCC)ccc2ccccc12 [TCMDC-137963],142.3%
14,O=C(/C=C/c1ccc(Cl)c(Cl)c1)N1CCC(CCN2CCc3[nH]c4ccccc4c3C2)CC1 [TCMDC-134173],-40.99%
15,CC[C@@]1(O)C(=O)OCc2c1cc1n(c2=O)Cc2c-1nc1cc3c(cc1c2CN1CCN(C)CC1)OCCO3 [TCMDC-131875],-10.57%
16,O=C(NCCc1ccccc1)N(Cc1cccc(-c2ccc(CNC3CCCC3)cc2)c1)C1CCN(Cc2ccccc2)CC1 [TCMDC-140618],99.39%
17,CC1(C)N=C(N)N=C(N)N1OCCCOc1cccc(Cl)c1 [TCMDC-131762],16.24%
18,COc1ccc(CN2CCN(C(=O)c3cccs3)CC2)c(O)c1 [TCMDC-139298],16.42%
19,CC(C)C[C@H](NC(=O)OC(C)(C)C)C(=O)Nc1ccc(Cc2ccc(NC(=O)[C@H](CC(C)C)NC(=O)OC(C)(C)C)cc2)cc1 [TCMDC-131866],-6.979%
20,OC1(Cc2ccccc2)CCN(Cc2cccc(-c3c[nH]c4nc(NC5CCCC5)ncc34)c2)CC1 [TCMDC-133773],-59.82%
21,Cc1c(C)n(C2CCCCC2)c2ncnc(OC3CCN(CC(=O)NC4CC4)CC3)c12 [TCMDC-124853],15.8%
22,O=C(NCCCCCN1CCC(c2c[nH]c3ccccc23)C1)Nc1ccc(Cl)c(Cl)c1 (centres unmarked) [TCMDC-139169],-42.12%
23,CN(C)CCN(C)Cc1ccc(-c2ccc3c(Nc4ccc(Oc5ccccc5)cc4)ccnc3c2)o1 [TCMDC-138400],100.2%

row,SMILES,% Inhibition
1,CC(C)NCc1cccc(-c2cccc(NC(=O)c3cccc(Cl)c3)c2)c1 [TCMDC-132658],93.91%
2,Clc1ccc(-c2ccc(CNCCCN3CCCC3)cc2)cc1 [TCMDC-140148],75.83%
3,COc1cccc(NC(=O)NC2CCN(c3ccnc(Nc4ccc(F)cc4)n3)C2)c1 (centres unmarked) [TCMDC-133602],-32.07%
4,Cc1[nH]c(C)c(-c2ccc(OCCn3cnc(Cl)c3Cl)cc2)c(=O)c1Br [TCMDC-134570],-18.53%
5,Nc1ncc(-c2cn[nH]c2)cc1-c1nc2ccc(F)cc2[nH]1 [TCMDC-133559],26.39%
6,CCN(CC)CCN(Cc1ccc(-c2ccc(C(F)(F)F)cc2)cc1)C(=O)Cn1cc(CCCCc2cccc(F)c2F)c(=O)c2ccccc21 [TCMDC-141340],60.46%
7,CCN(CC)/C(=N/C(=N)Nc1ccc(Br)cc1)NCCCCCCN/C(=N\C(=N)Nc1ccc(Br)cc1)N(CC)CC [TCMDC-131814],118.9%
8,CC(C)Cn1cc(C2CCN(CCN3CCC(CNC(=O)c4ccc(-c5ccc(C#N)cc5)cc4)CC3)CC2)c2ccccc21 [TCMDC-138849],100.8%
9,COc1cccc(OC)c1C(=O)Nc1cccc(-c2nn3ccccc3c2-c2ccnc(Nc3cccc(F)c3)n2)c1 [TCMDC-135847],-55.46%
10,Cc1cc(N[C@@H](Cc2ccccc2)C(=O)Nc2ccccc2)nc(NCCc2cccs2)n1 [TCMDC-134814],131.2%
11,O=C(Nc1cc(Cl)cc(Cl)c1)c1cnn(-c2ccc(F)cc2)c1C1CCNCC1 [TCMDC-124410],50.02%
12,COc1csc2cc(Br)ccc12 [TCMDC-139000],9.347%
13,CCNC(=O)N[C@@H]1CN[C@@H](C#Cc2cc3c(Nc4ccc(OCc5cccc(F)c5)c(Cl)c4)ncnc3s2)C1 [TCMDC-135409],-11.09%
14,O=C(NC1CC1)c1ccc(N2CCOc3ccc(Cl)cc32)s1 [TCMDC-125270],3.185%
15,O=C(/C=C/c1ccc(Cl)c(Cl)c1)NC1CCN(Cc2ccc(O)cc2)C1 (stereo not drawn) [TCMDC-141739],26.39%
16,Cc1ccc(Nc2nc(N/N=C/c3cccc(O)c3)nc(Nc3ccc([N+](=O)[O-])cc3)n2)cc1C [TCMDC-124125],-28.14%
17,CCNc1cc(C(=O)N[C@@H](Cc2ccccc2)[C@H](O)CNC(C)(C)Cc2cccc(Cl)c2)cc(N2CCCCS2(=O)=O)c1 [TCMDC-135309],13.84%
18,CC(C)Cc1cn(-c2nc(-c3nc4ccccc4[nH]3)cs2)c2cc(Cl)ccc12 [TCMDC-132300],-85.76%
19,O=C(Nc1ccc2c(ccn2C2CCCN(Cc3cc(F)cc(F)c3F)CC2)c1)c1ccco1 (stereo not drawn) [TCMDC-135087],26.42%
20,Cc1cccc2[nH]c(-c3ccc(-c4cccc(NC(=O)Nc5ccsc5)c4)cc3)nc12 [TCMDC-133217],-11.37%
21,COc1cccc(-c2cccc(NC(=O)C3CCN(Cc4ccc(O)cc4)CC3)c2)c1 [TCMDC-124692],72.66%
22,COc1ccc2nccc([C@@H](O)CN3CCC(NCc4nc5c(C#N)cccc5[nH]4)CC3)c2c1 [TCMDC-141116],-34.83%
23,O=C(/C=C/c1ccc(F)cc1)NC1CCC(CCN2CCCN(c3ccc(C(F)(F)F)cn3)CC2)CC1 (centres unmarked) [TCMDC-139724],-25.55%

row,SMILES,% Inhibition
1,CN1CCC(N(C)c2nccc(N3CCN(Cc4cncn4Cc4ccccc4)CC3)n2)CC1 [TCMDC-125095],-8.441%
2,OCC1CCN(Cc2ccc(-c3ccc(-c4nc5ccc(F)cc5[nH]4)s3)cc2)CC1 [TCMDC-133127],-4.488%
3,COc1ccc(CN2CCC(NCc3cccc(-n4ccnc4)c3)CC2)cc1 [TCMDC-141651],14.29%
4,COc1ccc(-c2cnc3ccc(N4CCCC4)nn23)cc1OC.O=CO [TCMDC-134177],42.14%
5,c1ccc2nc(NCCCCCCCCNc3ccc4ccccc4n3)ccc2c1 [TCMDC-137745],26.97%
6,CN(C)c1ccc(-c2ccc(C(=O)NC3CCN(Cc4ccc(C(C)(C)C)cc4)CC3)s2)cc1 [TCMDC-134354],-40.81%
7,COC(=O)c1ccc(CC(C)NCC(O)c2cccc(C(F)(F)F)c2)cc1F (stereo not drawn) [TCMDC-131519],6.156%
8,Oc1ccc2[nH]c(-c3ccc(OC(F)(F)F)cc3)nc2c1CNC1CCCC1 [TCMDC-136530],-82.26%
9,CCN(c1ccccc1)S(=O)(=O)c1ccc(OC)c(NC(=O)c2cccc(C(F)(F)F)c2)c1 [TCMDC-125343],14.96%
10,CN(C)c1ccc(NC2=NC(C)(C)N=C(N)N2)cc1 [TCMDC-124346],7.678%
11,Cc1ccc2[nH]ncc2c1N(CC1CCCCC1)c1ccnc(Nc2ccc(OCC(O)CN3CC=CCC3)cc2)n1 (stereo not drawn) [TCMDC-138794],108.6%
12,O=C(NCC1CCC(CNCCCc2ccccc2)CC1)Nc1ccc(Cl)c(Cl)c1 (stereo not drawn) [TCMDC-140705],-6.849%
13,COc1ccc(-c2csc(N(CCCN(C)C)C(=O)c3cc4c(C)nn(-c5ccccc5)c4s3)n2)cc1 [TCMDC-124034],46.49%
14,CCCCOc1cc2c(cc1OCC)C(C=Cc1ccc(Cl)cc1Cl)=NCC2.Cl [TCMDC-137450],76.64%
15,Cc1[nH]c(C)c(-c2ccc(OCc3cccc(C(F)(F)F)c3)nc2)c(=O)c1Br [TCMDC-135656],74.31%
16,CC(C)C[C@H](NC(=O)c1cc2ccccc2s1)C(=O)N[C@H]1CCN(Cc2ccc(I)c(OC3CCN(C)C3)c2)C1 (some centres unmarked) [TCMDC-140288],64.78%
17,CN1CCC(Oc2ccc(CN3CC[C@H](NC(=O)c4cc(F)cc(F)c4)C3)c3ccccc23)C1 (stereo partly drawn) [TCMDC-135275],57.07%
18,COc1ccc2c(NN=Cc3cccnc3)ccnc2c1 [TCMDC-142029],1.197%
19,COc1ccc(CCC(C)N2CC(N)C(c3cn(C)c4cnccc34)C2)cc1 (centres unmarked) [TCMDC-124826],30.72%
20,COc1ccc(CNc2ncnc3c2[nH]c2ccc(F)cc23)cc1 [TCMDC-124466],15.1%
21,O=C(/C=C/c1ccc(Cl)c(Cl)c1)NCCCCCN1CCC(NC(=O)Nc2cc(F)ccc2F)CC1 [TCMDC-135713],-50.93%
22,CN(C)CCCN1CCN(C(=O)c2cc3cc(-c4ccccc4)ccc3n2S(=O)(=O)c2ccccc2)CC1 [TCMDC-139103],17.27%
